Source: PubChem BioAssay (National Center for Advancing Translational Sciences (NCATS))
KB-3-1 tox: KB-3-1 parental cell cytotoxicity; KB-3-1 viability, CellTiter-Glo ATP luminescence, 72 h; Potency, µM (doses to about 46.1 µM), actives largely listed as cytotoxic; 400,000 tested, 1.4% active; note: % is set by controls: 0 for no effect and ±100 for the full control effect; nearly all actives have a fitted effect of over 60% in size
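Viability of parental KB-3-1 cells, measured by CellTiter-Glo luminescence, followed a 72 h incubation at 37 °C with pinned compounds in phenol-red-free DMEM containing 10% FBS.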
HepG2 viability: kills HepG2 cells in TGF-b inhibitor counter-screen. 410,000 tested, 0.76% active. Potency, µM (highest dose often 46.1 µM), for inactives: at the highest dose activity change, negative = cytotoxicity, usual class: cytotoxic. HepG2 CAGA-GFP viability, ATP luminescence, 18 h
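HepG2 CAGA-GFP cells (1000/well, DMEM with 1% FBS) received compound, then TGF-beta at 500 pg/mL final, and were incubated 18 hours at 37 degrees C. Viability was read by CellTiter-Glo luminescence. Media-only wells were set as complete cell-killing and DMSO as no toxicity.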
HT1080 IDH1KD tx: toxicity to HT-1080 IDH1 knockdown cells (counter line); HT-1080 IDH1 knockdown viability, ATP luminescence, 48 h; Potency, µM (series often up to 46.1 µM), for inactives: at the highest dose activity, negative = toxicity, actives largely listed as cytotoxic; 360,000 tested, 2% active; AID 686971;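 note: 0% = DMSO wells and -100% = cell-free medium wells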
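% activity derives from luminescence (CellTiter-Glo), normalised to DMSO and no-cell wells. HT-1080-IDH1KD cells, 750/well, had 48 h compound exposure at 37 °C.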
TGFb SMAD3 inh: inhibitors of TGF-b signaling | HepG2 CAGA-GFP TGF-b/SMAD3 reporter, GFP fluorescence, 18 h; TGF-beta stimulated, 500 pg/mL final | Potency, µM (top dose mostly 46.1 µM), without a hit: at the highest dose activity, negative = inhibition, most hits filed as inhibitors | 410,000 tested, 1.2% active | AID 588855; note: % is set by controls: 0 for no effect and ±100 for the full control effect; nearly all actives have a fitted effect of over 65% in size
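Per well, imaged GFP fluorescence of HEPG2 CAGA-GFP cells gives the signal; cells get compound, then TGF-beta (500 pg/mL final), 18 h at 37 degrees C; %Activity versus -TGF-beta and +DMSO controls.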
HT1080-NT tox: kills 2HG-producing HT-1080-NT fibrosarcoma cells; AID 686970; HT-1080-NT fibrosarcoma viability, CellTiter-Glo ATP luminescence, 48 h; 360,000 tested, 1.6% active; Potency, µM (series often up to 46.1 µM), without a hit: at the highest dose activity, negative = less viability, actives largely listed as cytotoxic;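 note: NT is the 2HG producing partner of a matched IDH1 knockdown line; 0% = DMSO-treated cells and -100% = media-only wells without cells; nearly all actives have a fitted effect of over 55% in size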
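Toxicity toward the 2HG-producing NT line was scored as %Activity, normalised to DMSO and no-cell wells, from CellTiter-Glo luminescence after 48 hours' treatment.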
KB-V1 cytotox: KB-V1 MDR subline cytotoxicity; KB-V1 MDR cells viability, CellTiter-Glo, 72 h; Potency, µM (series often up to 46.1 µM), hits mostly cytotoxic; 400,000 tested, 3.4% active; AID 1347076; note: % is set by controls: 0 for no effect and ±100 for the full control effect; nearly all actives have a fitted effect of over 60% in size
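qHTS viability screen in drug-selected KB-V1 MDR cells: 72 h compound treatment at 37 degrees C, ATP luminescence end point.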
* hit, by the source's call; i = inactive; ? = inconclusive; . = no result given; ! = not confirmed by another sample. Most compounds without a hit are left out; they make up all but 6.6% or so of the library. Calls come from the whole dose curve; as a rule, active = well fitted curve in the direction sought with a large enough effect; inconclusive = small, poorly fitted or top-dose-only effect, or another doubt; inactive = no such curve, though single readings can be large; an effect the other way counts as inactive or inconclusive. Potency is the fitted concentration of half-maximal effect.

SMILES	KB-3-1 tox	HepG2 viability	HT1080 IDH1KD tx	TGFb SMAD3 inh	HT1080-NT tox	KB-V1 cytotox
Cc1ccc(-c2noc(-c3ccccc3NC(=O)C3CC(=O)N(c4cccc(C)c4)C3)n2)cc1 (centres undefined)	i	3%	.	-10%	.	?
CCc1c(CN2CCN(c3ccccc3F)CC2)csc1C	.	-33%	.	-30%	.	.
CCCCCCCCCCCCCCCCn1cc[n+](C)c1	4.1µM*	-103%	21µM*	11µM*	16µM*	i
CC1(C(=O)Nc2cccnc2)Cc2c(-c3ccc4c(c3)OCO4)ccnc2O1 (centres undefined)	15µM*	-27%	-29%	-3%	-19%	?
CS(=O)(=O)N(CC(=O)N1CCCCCC1)c1ccc(Br)cc1	i	-5%	8%	-8%	12%	15µM*
O=C1C=C(/C=C/c2ccccc2)C[C@@H](c2ccc(F)cc2)C1	i	-14%	2%	?	0%	i
CCOC(=O)CSc1nc2c(sc(=S)n2Cc2ccco2)c(=O)n1-c1ccccc1	i	2%	-11%	-7%	9%	i
Cc1cc(NC(=O)c2ccccc2)n(-c2nc3ccccc3[nH]2)n1	i	-27%	8%	8%	11%	i
Cc1cc(C)cc(C(=O)NCC(c2ccc(N(C)C)cc2)N2CCCC2)c1 (centres undefined)	i	-48%	.	-37%	.	i
Brc1ccc2c(c1)-c1ccccc1C1=NCCN12	?	-2%	16µM*	16µM*	23µM*	10µM*
Cc1cccc(N2CCN(C(=O)c3ccncc3)CC2)c1C	10µM*	3%	13µM*	0%	9.2µM*	5.8µM*
COc1ccc(/C=C/C(=O)c2ccc3c4c(cccc24)CC3)cc1OC	?	-56%	16µM*	?	?	16µM*
CCOC(=O)C1=C(O)/C(=C/c2cn(CC(=O)N3CCCC3)c3ccccc23)SC1=Nc1ccccc1	15µM*	-20%	5%	8%	-1%	i
COc1ccc(NC(=O)CSc2nnc(-c3ccncc3)n2-c2ccccc2)cc1	i	2%	.	?	.	i
COC(=O)c1ccc2c(c1)N(Cc1ccccc1)C(=O)c1ccccc1S2(=O)=O	i	-32%	.	?	.	?
COc1ccc(C2/C=C\CN(C(=O)c3ccc(C)cc3)[C@H](Cc3ccccc3)C(=O)N2Cc2ccc(F)cc2)cc1 (some centres undefined)	12µM*	-9%	-18%	?	-7%	?
O=C(Nc1ccc2c(c1)OCCO2)C(c1ccc(C(F)(F)F)cc1)n1c(=O)c(-c2cc3ccccc3[nH]2)nc2ccccc21 (centres undefined)	i	.	16µM*	.	?	i
O=C1Nc2ccccc2N=C(c2ccc3c(c2)OCO3)C1N(CCc1ccccc1)C(=O)CSc1ncccn1 (centres undefined)	?	-16%	?	?	?	i
C=CCC[C@@H](CCCCC)OC(=O)/C=C/[C@@H](O)[C@H](O)C[C@@H](O)CC=C	i	.	-23%	.	-23%	?
COc1cc(OC)cc(C(=O)N/N=C(\C)CC(=O)Nc2ccccn2)c1	i	1%	3.3µM*	-9%	2.6µM*	i
CCc1ccc(NC(=O)CN2C(=O)C(c3ccc(F)cc3)=NC2(C)C)cc1	.	-9%	.	.	.	.
COC(=O)c1ccccc1NC(=O)c1cccc(NC(=O)c2ccc(Br)o2)c1C	i	-8%	10µM*	4%	13µM*	?
O=C(Cn1c(C(=O)N2CCc3ccccc3C2)cc2sccc21)c1ccccc1	i	1%	-21%	-1%	?	?
Cc1ccc(S(=O)(=O)Nc2ccc3nc(N)sc3c2)cc1	?	-10%	?	-20%	-7%	21µM*
COc1cc2c(cc1OC)CN(C(=O)c1cc3ccccc3oc1=O)CC2	?	2%	16µM*	?	?	4.6µM*
SMILES	KB-3-1 tox	HepG2 viability	HT1080 IDH1KD tx	TGFb SMAD3 inh	HT1080-NT tox	KB-V1 cytotox
COc1cc(/C=C2/SC(=O)NC2=O)ccc1OCc1ccccc1	i	-22%	?	?	23µM*	i
Cc1ccc(C)c(NC(=O)C2CCN(S(=O)(=O)c3c(C)noc3/C=C/c3cccs3)CC2)c1	.	-14%	.	4%	.	.
O=C(CCN(CCO)Cc1ccccc1)Nc1ccc(Br)cc1	i	-7%	?	0%	?	15µM*
CN[C@H]1C[C@H]2c3[nH]c4ccc(-c5ccc(OC)cc5)cc4c3CCN2C(=O)[C@H]1[C@H](C)O	5.8µM*	14µM*	13µM*	16µM*	8.2µM*	?
C=CCNC(=S)NNC(=O)c1cccn(Cc2ccc(Cl)cc2Cl)c1=O	i	-1%	-21%	-26%	3%	23µM*
CN(C1CCCCC1)S(=O)(=O)c1ccc2c(c1)c(=O)c(C(=O)NCc1ccccc1Cl)cn2C	?	18%	.	-11%	.	i
CCN(CCC(=O)Nc1ccc(Br)c(C)c1)Cc1ccccc1	?	-24%	?	-10%	15µM*	?
CC(C)(C)OC(=O)[C@H](Cc1ccccc1)NC(=O)c1[nH]cnc1C(=O)Nc1ccc(Cl)cc1	?	16µM*	?	?	?	?
Cc1cccc(Nc2nc(-c3cccs3)cs2)n1	i	-19%	-28%	13µM*	-18%	i
COCCNC(=S)N/N=C(\C)c1ccccc1O	i	-95%	9%	5.6µM*	10%	i
Cn1c(C(=O)N2CCC(C(=O)NCCc3ccc(S(N)(=O)=O)cc3)CC2)cc2sccc21	i	6%	.	-22%	.	i
COC(=O)c1cc2occc2n1CC(=O)Nc1ccc(N(C)C)cc1	i	-8%	.	-14%	.	i
Cc1ccc(CN2CCc3nc(N4CCN(c5ccccc5F)CC4)ncc3C2)s1	i	-11%	.	?	.	i
CCOC(=O)C1=C[C@@H](CC)N(S(=O)(=O)c2ccccc2)[C@H]1c1ccccc1	i	-6%	0%	?	-1%	?
CCN1CCN(Cc2ccc(NC(=O)c3cc(NC(=O)C(=O)c4c[nH]c5ccccc45)cc(OC)c3)cc2C(F)(F)F)CC1	?	11µM*!	?	?	16µM*	?
CCN(CC)C(=O)CSc1nc(Cc2ccccc2)nc2ccccc12	i	-61%	-9%	-14%	-2%	i
O=c1[nH]c2nc(Br)[nH]c(=O)c2[nH]1	i	-1%	21%	3%	6%	i
